Experimental data from the supplement of paper PMC13380429.

Test system: Vero E6 infected with SARS-CoV-2
Test: inhibition of SARS-CoV-2 cytopathic effect; higher = more antiviral protection, active = above 15
Settings: 48 h

Measured: inhibition of SARS-CoV-2 cytopathic effect

O[C@H]([C@H](O)[C@@H]1CO1)[C@H]1CO1 [dianhydrogalactitol]
inactive: 1 nM -0.61% | 8.33 nM -1.52% | 100 nM -3.41% | 833.33 nM 0.41% | 10000 nM 2.5%

CN(C)C(=O)c1ccc(S(=O)(=O)c2ccc(NC(=O)[C@@](C)(O)C(F)(F)F)c(Cl)c2)cc1
inactive: 1 nM -0.45% | 8.33 nM 0.49% | 100 nM 0.27% | 833.33 nM 0.59% | 10000 nM -3.54%

O=C(NCc1ccc(F)cc1)N1CCN2C(=O)OC(c3ccccc3)(c3ccccc3)[C@@H]2C1 (racemic)
inactive: 1 nM 1.17% | 8.33 nM 1.29% | 100 nM 3.05% | 833.33 nM 3.22% | 10000 nM -6.01%

CC12CCC(C(Br)C1=O)C2(C)C (stereo not given) [3-bromocamphor]
inactive: 1 nM -1.02% | 8.33 nM 0.99% | 100 nM -0.16% | 833.33 nM 1.85% | 10000 nM 0.04%

CC(=O)Nc1ccc(C(=O)Nc2ccccc2N)cc1 [tacedinaline]
inactive: 1 nM 1.04% | 8.33 nM 1.48% | 100 nM -0.39% | 833.33 nM -3.01% | 10000 nM -1.74%

CC(C)NCC(O)c1ccc(N)c(C#N)c1 (stereo not given) [cimaterol]
inactive: 1 nM 6.86% | 8.33 nM 6.95% | 100 nM 10.5% | 833.33 nM 3.99% | 10000 nM 4.49%

CN(C)CCCN1c2ccccc2Sc2ccc(Cl)cc21 [chlorpromazine]
inactive: 1 nM -0.39% | 8.33 nM 2.71% | 100 nM 1.5% | 833.33 nM 2.32% | 10000 nM 7.04%

O=C(Nc1cccc(C(F)(F)F)c1)Nc1cc(S(=O)(=O)NC2CC2)ccc1-c1ccsc1
inactive: 1 nM -0.22% | 8.33 nM -0.85% | 100 nM 0.27% | 833.33 nM 0.38% | 10000 nM 0.46%

CC(=O)NC1CCSC1=O (stereo not given) [citiolone]
inactive: 1 nM 3.06% | 8.33 nM -0.41% | 100 nM -6.39% | 833.33 nM -4.01% | 10000 nM 2.58%

Nc1ccc(S(N)(=O)=O)cc1 [sulfanilamide]
inactive: 1 nM -4.21% | 8.33 nM -0.69% | 100 nM 4.19% | 833.33 nM 2.93% | 10000 nM 1.32%

COC(=O)Nc1nc2cc(C(=O)c3ccc(F)cc3)ccc2[nH]1 [flubendazole]
inactive: 1 nM -1.07% | 8.33 nM 0.53% | 100 nM 0.32% | 833.33 nM 0.07% | 10000 nM -2.34%

Cc1cc(O)c(-c2ccc([C@@H](C)CN)cc2)c2c1[nH]c(=O)c1sccc12
inactive: 1 nM -2.25% | 8.33 nM -1.13% | 100 nM -0.22% | 833.33 nM 3.77% | 10000 nM -23.9%

c1cc(OCCN2CCCCC2)cc(-c2n[nH]c3ccc(-c4nnc[nH]4)cc23)c1
inactive: 1 nM -0.48% | 8.33 nM -0.97% | 100 nM -0.96% | 833.33 nM 3.62% | 10000 nM 3.74%

NCC(=O)O
inactive: 1 nM 1.39% | 8.33 nM -0.35% | 100 nM 1.12% | 833.33 nM -1.32% | 10000 nM 0.49%

NC[C@@H]1O[C@H](O[C@@H]2[C@@H](CO)OC(O[C@@H]3[C@@H](O)[C@H](N)C[C@H](N)[C@H]3OC3O[C@H](CN)[C@@H](O)[C@H](O)[C@H]3N)[C@@H]2O)[C@H](N)[C@@H](O)[C@@H]1O (stereo not given in full)
inactive: 1 nM -1.31% | 8.33 nM -1.2% | 100 nM 0.22% | 833.33 nM 1.17% | 10000 nM -0.07%

CC(C)(Oc1ccc(Cl)cc1)C(=O)O [clofibric-acid]
inactive: 1 nM 0.55% | 8.33 nM 2.02% | 100 nM 0.3% | 833.33 nM 2.45% | 10000 nM 2.22%

C[C@]12CC[C@@H]3c4ccc(OC(=O)N(CCCl)CCCl)cc4CC[C@H]3[C@@H]1CC[C@@H]2OP(=O)(O)O [estramustine-phosphate]
inactive: 1 nM -1.79% | 8.33 nM 0.03% | 100 nM -0.34% | 833.33 nM -1.57% | 10000 nM -2.26%

COc1ccc(C(=O)NCc2ccc(OCCN(C)C)cc2)cc1OC [itopride]
inactive: 1 nM 0.25% | 8.33 nM -0.19% | 100 nM 1.77% | 833.33 nM -0.42% | 10000 nM 0.72%

CCCCNNC(=O)c1ccc(Br)cc1
inactive: 1 nM 2.76% | 8.33 nM 1.2% | 100 nM 2.26% | 833.33 nM 3.31% | 10000 nM -5.28%

N#Cc1nn(-c2c(Cl)cc(C(F)(F)F)cc2Cl)c(N)c1[S+]([O-])C(F)(F)F (stereo not given) [fipronil]
inactive: 1 nM 0.34% | 8.33 nM 3.14% | 100 nM 1.21% | 833.33 nM 3.8% | 10000 nM 3.66%

CC(=O)NS(=O)(=O)c1ccc(N)cc1 [sulfacetamide]
inactive: 1 nM 0.35% | 8.33 nM 2.07% | 100 nM 1.95% | 833.33 nM 2.14% | 10000 nM 0.21%

Cn1c(=O)c(F)c(Nc2ccc(I)cc2F)c2c(=O)n(C[C@@H](O)CO)cnc21
inactive: 1 nM -3.03% | 8.33 nM -6.23% | 100 nM -11% | 833.33 nM -11.6% | 10000 nM -12.3%

CCn1c(-c2nonc2N)nc2cnc(Oc3cccc(NC(=O)c4ccc(OCCN5CCOCC5)cc4)c3)cc21
inactive: 1 nM 3.5% | 8.33 nM 0.11% | 100 nM -2.86% | 833.33 nM -4.75% | 10000 nM -5.7%

CCN(CC)CCNC(=O)c1ccccc1I
inactive: 1 nM 1.9% | 8.33 nM 1.7% | 100 nM 2.44% | 833.33 nM -2.04% | 10000 nM 2.51%

Cc1ccc(-c2ccc(C)cn2)nc1 [abametapir]
inactive: 1 nM -4.6% | 8.33 nM 1.76% | 100 nM -1.42% | 833.33 nM -3.2% | 10000 nM -1.76%

O=[N+]([O-])c1cnc(Sc2nnc(O)n2-c2ccc3c(c2)OCCO3)s1
inactive: 1 nM 0.17% | 8.33 nM 0.75% | 100 nM 1.8% | 833.33 nM 0.05% | 10000 nM -17.7%

O=C(O)/C=C/c1ccc(Cn2ccnc2)cc1 [ozagrel]
inactive: 1 nM 0.02% | 8.33 nM 3.28% | 100 nM 0.19% | 833.33 nM 0.75% | 10000 nM -0.91%

CC(C)CNc1nc(-c2cccc3ncccc23)cn2c(-c3ccc(C(=O)NC4CC4)cc3)cnc12
inactive: 1 nM -3.61% | 8.33 nM -1.58% | 100 nM 1.09% | 833.33 nM -6.07% | 10000 nM -3.69%

CN1CCc2nc(C(=O)N[C@@H]3C[C@@H](C(=O)N(C)C)CC[C@@H]3NC(=O)C(=O)Nc3ccc(Cl)cn3)sc2C1 [edoxaban]
inactive: 1 nM -1.16% | 8.33 nM -1.57% | 100 nM -1.51% | 833.33 nM -3.37% | 10000 nM -1.69%

CN1C(=O)N(c2cc(Cl)cc(Cl)c2)C(=O)[C@]12CN(c1ccc(C(=O)O)cn1)C[C@H]2c1ccc(C#N)cc1
inactive: 1 nM 1.7% | 8.33 nM 0.43% | 100 nM 1.42% | 833.33 nM 1.84% | 10000 nM 1.57%

O=C(Nc1cc(Oc2cc(F)c(NC(=O)C3(C(=O)Nc4ccc(F)cc4)CC3)cc2F)ccn1)C1CC1 [altiratinib]
inactive: 1 nM -1% | 8.33 nM 2.23% | 100 nM 3.44% | 833.33 nM -1.62% | 10000 nM 1.09%

O=P1(N(CCCl)CCCl)NCCCO1 (stereo not given) [cyclophosphamide]
inactive: 1 nM -3.03% | 8.33 nM 0.27% | 100 nM -0.35% | 833.33 nM -1.65% | 10000 nM 0.46%

CO/N=C(\C(=O)N[C@@H]1C(=O)N2C(C(=O)[O-])=C(C[n+]3ccn4ncccc43)CS[C@H]12)c1nsc(N)n1 [cefozopran]
inactive: 1 nM -1.88% | 8.33 nM 1.38% | 100 nM -0.43% | 833.33 nM -0.82% | 10000 nM -0.02%

O=C(O)Cc1ccc(OCc2ccccc2)c(Cl)c1 [benzofenac]
inactive: 1 nM -0.05% | 8.33 nM 4.15% | 100 nM 1.74% | 833.33 nM 1.88% | 10000 nM 0.27%

Cc1cccn2c(=O)c(-c3nnn[nH]3)cnc12 [pemirolast]
inactive: 1 nM -0.01% | 8.33 nM 0.57% | 100 nM 0.12% | 833.33 nM 3.15% | 10000 nM -1.12%

CCO/N=C(\C(=O)N[C@@H]1C(=O)N2C(C(=O)[O-])=C(Sc3nc(-c4cc[n+](C)cc4)cs3)CS[C@H]12)c1nsc(NP(=O)(O)O)n1 [ceftaroline-fosamil]
inactive: 1 nM 3.38% | 8.33 nM 2.02% | 100 nM 4.54% | 833.33 nM 4.34% | 10000 nM 3.55%

C[N+](C)(C)CCCCCNCC12CC3CC(CC(C3)C1)C2
inactive: 1 nM -4.72% | 8.33 nM -5.14% | 100 nM -6.53% | 833.33 nM -6.39% | 10000 nM -4.67%

COc1ccc(-c2ccc3c(N4CCOC[C@@H]4C)nc(N4CCOC[C@@H]4C)nc3n2)cc1CO
inactive: 1 nM -1.08% | 8.33 nM -2.46% | 100 nM -3.62% | 833.33 nM -4.35% | 10000 nM -6.56%

Cc1nccn1CCC(C(N)=O)(c1ccccc1)c1ccccc1 [imidafenacin]
inactive: 1 nM -0.4% | 8.33 nM -0.55% | 100 nM 1.32% | 833.33 nM 4.43% | 10000 nM 0.89%

C[N+](C)(C)[C@@H](Cc1c[nH]c(=S)[nH]1)C(=O)O [L-ergothioneine]
inactive: 1 nM 1.26% | 8.33 nM -1.22% | 100 nM 2.33% | 833.33 nM 2.82% | 10000 nM 0.9%
